Source: the supplement of paper PMC8540655

These molecules were tested on Aedes aegypti larvae (assay: larval motility relative to same well at 0 h (fraction); higher = more motile (less active compound), active = 0.4 or less). Conditions: 10 µM; 2 h.
Protocol: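 MMV Pandemic Response Box compounds were tested at 10 µM (1% v/v DMSO) on Aedes aegypti larvae (18-24 h after hatching, about 10 per well, 96-well plates). Motility was quantified with INVAPP (200-frame movies) at 0, 2 and 24 h. Each well's motility was divided by its own 0 h score, and the median of 3 independent screens is reported.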

| SMILES | larval motility |
| --- | --- |
| O=C(Nc1ncc(Cc2cccc3ccccc23)s1)C1CCCCC1 | 1.07 (inactive) |
| CCc1nc2ccc(Cl)cn2c1C(=O)NCc1ccc(N2CCC(c3ccc(OC(F)(F)F)cc3)CC2)cc1 | 0.959 (inactive) |
| CC(C)n1cnc2c(NCc3ccccc3)nc(NCc3ccccc3)nc21 | 1.3 (inactive) |
| OC1O[C@H](CSc2ccc(F)cc2)[C@@H](O)[C@H]1O (stereo not given in full) | 1.09 (inactive) |
| O=C(Nc1nnc(-c2ccc(Cl)cc2)o1)c1nc2ccccc2s1 | 0.919 (inactive) |
| Nc1nc(-c2ccccc2)nc2c1ncn2[C@@H]1O[C@H](COS(=O)(=O)NC(=O)c2ccccc2O)[C@@H](O)[C@H]1O | 0.842 (inactive) |
| CCC(CC)[C@H](NC(C)=O)[C@@H]1[C@H](O)[C@@H](C(=O)O)C[C@H]1NC(=N)N | 0.729 (inactive) |
| O=C(Nc1ccc(Cl)c(C(F)(F)F)c1)C(CCCl)C(=O)Nc1ccc(Cl)c(C(F)(F)F)c1 | 0.848 (inactive) |
| CN1CCN(Cc2ccc(-c3cnc4[nH]cc(-c5ccc6[nH]ccc6c5)c4c3)cc2)CC1 | 0.696 (inactive) |
| O=C1c2cccc3cccc(c23)C(=O)N1CC1CO1 (stereo not given) | 0.906 (inactive) |
| CCCCCOc1ccc(/C=C2\Oc3c(ccc(O)c3O)C2=O)c(O)c1 | 0.621 (inactive) |
| CN(C)CCNC(=O)c1cccc2cccnc12 | 0.941 (inactive) |
| CC(C)(C)c1ccc(OCCn2nc(C(=O)O)c3ccccc3c2=O)cc1 | 2.82 (inactive) |
| Cc1cc(O)c2c(c1)C(=O)c1c(I)c(O)c(I)c(O)c1C2=O | 0.851 (inactive) |
| NC(=O)c1cnccn1 | 0.745 (inactive) |
| Cc1ccc(NC(=O)c2cc(Cl)ccc2O)cc1 | 0.656 (inactive) |
| Oc1cc(-c2cccc3ccccc23)[nH]n1 | 0.626 (inactive) |
| OC[C@@H]1CC[C@H](n2cnc3c(O)ncnc32)O1 | 1.15 (inactive) |
| N[C@H](CCC(=O)N[C@@H](Cc1c[nH]c2ccccc12)C(=O)O)C(=O)O | 0.936 (inactive) |
| O=C(Nc1ccccc1)N(Cc1cc(Br)ccc1O)c1ccc(F)cc1 | 0.646 (inactive) |

Same assay, conditions: 10 µM; 24 h

| SMILES | larval motility |
| --- | --- |
| O=C(Nc1ncc(Cc2cccc3ccccc23)s1)C1CCCCC1 | 1.56 (inactive) |
| CCc1nc2ccc(Cl)cn2c1C(=O)NCc1ccc(N2CCC(c3ccc(OC(F)(F)F)cc3)CC2)cc1 | 0.891 (inactive) |
| CC(C)n1cnc2c(NCc3ccccc3)nc(NCc3ccccc3)nc21 | 1.42 (inactive) |
| OC1O[C@H](CSc2ccc(F)cc2)[C@@H](O)[C@H]1O (stereo not given in full) | 1.32 (inactive) |
| O=C(Nc1nnc(-c2ccc(Cl)cc2)o1)c1nc2ccccc2s1 | 1.05 (inactive) |
| Nc1nc(-c2ccccc2)nc2c1ncn2[C@@H]1O[C@H](COS(=O)(=O)NC(=O)c2ccccc2O)[C@@H](O)[C@H]1O | 1.04 (inactive) |
| CCC(CC)[C@H](NC(C)=O)[C@@H]1[C@H](O)[C@@H](C(=O)O)C[C@H]1NC(=N)N | 1.91 (inactive) |
| O=C(Nc1ccc(Cl)c(C(F)(F)F)c1)C(CCCl)C(=O)Nc1ccc(Cl)c(C(F)(F)F)c1 | 0.397 (active) |
| CN1CCN(Cc2ccc(-c3cnc4[nH]cc(-c5ccc6[nH]ccc6c5)c4c3)cc2)CC1 | 0.967 (inactive) |
| O=C1c2cccc3cccc(c23)C(=O)N1CC1CO1 (stereo not given) | 0.936 (inactive) |
| CCCCCOc1ccc(/C=C2\Oc3c(ccc(O)c3O)C2=O)c(O)c1 | 1.4 (inactive) |
| CN(C)CCNC(=O)c1cccc2cccnc12 | 0.825 (inactive) |
| CC(C)(C)c1ccc(OCCn2nc(C(=O)O)c3ccccc3c2=O)cc1 | 3.46 (inactive) |
| Cc1cc(O)c2c(c1)C(=O)c1c(I)c(O)c(I)c(O)c1C2=O | 1.08 (inactive) |
| NC(=O)c1cnccn1 | 1 (inactive) |
| Cc1ccc(NC(=O)c2cc(Cl)ccc2O)cc1 | 0.616 (inactive) |
| Oc1cc(-c2cccc3ccccc23)[nH]n1 | 0.554 (inactive) |
| OC[C@@H]1CC[C@H](n2cnc3c(O)ncnc32)O1 | 0.963 (inactive) |
| N[C@H](CCC(=O)N[C@@H](Cc1c[nH]c2ccccc12)C(=O)O)C(=O)O | 0.838 (inactive) |
| O=C(Nc1ccccc1)N(Cc1cc(Br)ccc1O)c1ccc(F)cc1 | 1.02 (inactive) |
